Reference: the supplement of paper PMC10849652
Targets with a hit are over-represented here; the source holds about 7,900 in all. About 0.6% of all pairs of compound and target were hits.

These targets were tested with C1CN(CCC1(CC2=CC=C(C=C2)Cl)N)C3=NC=NC4=C3C=CN4 (assay: log2 fold change, soluble protein after heating vs DMSO (PISA); higher = thermal stabilisation; K562 cells, 10 uM, 30 min; active = over 0.2 and 3.5 SD of the protein, either way, in both replicates (recomputed)).
Procedure, shortened: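 K562 cells at 2×10^6 cells/mL were treated with 10 μM compound for 30 min. Aliquots were heated for 3 min across 48°C-58°C, pooled, and extracted in PBS with 0.5% NP-40 at 4°C; soluble protein was the supernatant after 21,000xg for 90 min. Soluble protein was quantified by TMTpro 16plex LC-MS/MS with channel sums equalised, and reported as log2 fold change in thermal stability against DMSO controls, with values from duplicates.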

UniProt O95568, sequence (O95568 whole entry, looked up): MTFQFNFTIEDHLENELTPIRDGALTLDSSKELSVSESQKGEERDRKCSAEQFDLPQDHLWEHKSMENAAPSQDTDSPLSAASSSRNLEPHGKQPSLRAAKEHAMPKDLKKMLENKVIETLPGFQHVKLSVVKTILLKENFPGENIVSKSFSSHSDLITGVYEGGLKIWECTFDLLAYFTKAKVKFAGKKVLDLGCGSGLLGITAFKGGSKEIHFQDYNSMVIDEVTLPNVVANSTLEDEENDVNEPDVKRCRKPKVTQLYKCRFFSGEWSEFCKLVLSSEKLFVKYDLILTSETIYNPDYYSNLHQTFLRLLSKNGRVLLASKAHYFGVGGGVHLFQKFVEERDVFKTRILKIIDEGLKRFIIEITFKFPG
UniProt Q96P70, sequence (Q96P70 whole entry, looked up): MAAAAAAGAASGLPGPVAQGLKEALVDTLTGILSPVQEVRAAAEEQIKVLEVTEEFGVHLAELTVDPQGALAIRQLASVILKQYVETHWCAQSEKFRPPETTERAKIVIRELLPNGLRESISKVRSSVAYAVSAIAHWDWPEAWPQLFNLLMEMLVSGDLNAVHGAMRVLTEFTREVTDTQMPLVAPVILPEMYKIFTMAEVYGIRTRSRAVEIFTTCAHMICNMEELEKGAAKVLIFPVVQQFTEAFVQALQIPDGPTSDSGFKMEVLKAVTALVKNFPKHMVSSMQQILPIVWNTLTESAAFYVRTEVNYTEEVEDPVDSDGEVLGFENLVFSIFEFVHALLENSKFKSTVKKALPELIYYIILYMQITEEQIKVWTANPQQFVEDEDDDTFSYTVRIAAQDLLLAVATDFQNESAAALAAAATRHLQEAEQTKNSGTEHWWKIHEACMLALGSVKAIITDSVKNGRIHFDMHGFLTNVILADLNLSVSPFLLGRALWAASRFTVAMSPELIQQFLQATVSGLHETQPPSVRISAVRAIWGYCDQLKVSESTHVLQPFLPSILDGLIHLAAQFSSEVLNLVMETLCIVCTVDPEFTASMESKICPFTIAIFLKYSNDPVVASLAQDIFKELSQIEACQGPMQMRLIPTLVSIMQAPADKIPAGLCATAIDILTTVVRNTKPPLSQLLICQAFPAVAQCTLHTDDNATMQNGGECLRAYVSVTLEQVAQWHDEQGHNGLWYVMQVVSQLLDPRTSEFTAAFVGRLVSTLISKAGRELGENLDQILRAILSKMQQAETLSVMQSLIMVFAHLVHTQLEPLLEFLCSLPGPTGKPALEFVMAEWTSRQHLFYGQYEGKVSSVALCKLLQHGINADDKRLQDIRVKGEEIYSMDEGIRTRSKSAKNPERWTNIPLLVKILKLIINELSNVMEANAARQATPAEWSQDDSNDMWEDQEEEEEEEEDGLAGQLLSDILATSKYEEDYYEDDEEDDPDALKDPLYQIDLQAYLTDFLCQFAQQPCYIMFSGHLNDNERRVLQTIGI
UniProt Q14739, sequence (Q14739 whole entry, looked up): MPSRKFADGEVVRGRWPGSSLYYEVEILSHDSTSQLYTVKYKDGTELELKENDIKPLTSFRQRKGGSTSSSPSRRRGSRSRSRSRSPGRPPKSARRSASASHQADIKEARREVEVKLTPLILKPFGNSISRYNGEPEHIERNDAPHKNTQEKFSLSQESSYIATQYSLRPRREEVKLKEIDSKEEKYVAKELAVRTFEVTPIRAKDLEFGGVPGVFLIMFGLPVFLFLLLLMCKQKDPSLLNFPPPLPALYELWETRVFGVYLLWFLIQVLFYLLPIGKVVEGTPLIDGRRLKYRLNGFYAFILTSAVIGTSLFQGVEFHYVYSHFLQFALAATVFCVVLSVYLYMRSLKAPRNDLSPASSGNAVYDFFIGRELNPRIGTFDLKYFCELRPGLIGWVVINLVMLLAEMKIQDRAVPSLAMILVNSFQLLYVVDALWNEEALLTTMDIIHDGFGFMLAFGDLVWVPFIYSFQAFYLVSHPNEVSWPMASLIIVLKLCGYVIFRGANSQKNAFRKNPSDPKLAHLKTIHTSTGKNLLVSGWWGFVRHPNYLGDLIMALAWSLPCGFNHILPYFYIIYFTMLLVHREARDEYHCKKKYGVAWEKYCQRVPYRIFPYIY
UniProt Q9H9P8, sequence (Q9H9P8 whole entry, looked up): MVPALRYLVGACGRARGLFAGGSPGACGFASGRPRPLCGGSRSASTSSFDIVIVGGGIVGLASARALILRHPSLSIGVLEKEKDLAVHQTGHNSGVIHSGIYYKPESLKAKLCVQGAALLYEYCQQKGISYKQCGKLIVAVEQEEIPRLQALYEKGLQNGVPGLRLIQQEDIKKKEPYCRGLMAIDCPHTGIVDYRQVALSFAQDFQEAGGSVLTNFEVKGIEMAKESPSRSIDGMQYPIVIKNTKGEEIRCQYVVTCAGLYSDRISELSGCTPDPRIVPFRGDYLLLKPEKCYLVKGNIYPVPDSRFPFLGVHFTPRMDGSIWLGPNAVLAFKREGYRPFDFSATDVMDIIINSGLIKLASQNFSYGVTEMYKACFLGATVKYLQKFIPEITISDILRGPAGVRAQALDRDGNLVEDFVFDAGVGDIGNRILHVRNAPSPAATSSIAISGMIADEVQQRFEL
UniProt O14880, sequence (O14880 whole entry, looked up): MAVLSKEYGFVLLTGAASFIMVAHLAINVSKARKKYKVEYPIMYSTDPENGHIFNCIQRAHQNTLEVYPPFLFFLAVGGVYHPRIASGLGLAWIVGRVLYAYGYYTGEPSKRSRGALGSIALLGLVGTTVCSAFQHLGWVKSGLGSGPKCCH
UniProt Q02750, sequence (Q02750 whole entry, looked up): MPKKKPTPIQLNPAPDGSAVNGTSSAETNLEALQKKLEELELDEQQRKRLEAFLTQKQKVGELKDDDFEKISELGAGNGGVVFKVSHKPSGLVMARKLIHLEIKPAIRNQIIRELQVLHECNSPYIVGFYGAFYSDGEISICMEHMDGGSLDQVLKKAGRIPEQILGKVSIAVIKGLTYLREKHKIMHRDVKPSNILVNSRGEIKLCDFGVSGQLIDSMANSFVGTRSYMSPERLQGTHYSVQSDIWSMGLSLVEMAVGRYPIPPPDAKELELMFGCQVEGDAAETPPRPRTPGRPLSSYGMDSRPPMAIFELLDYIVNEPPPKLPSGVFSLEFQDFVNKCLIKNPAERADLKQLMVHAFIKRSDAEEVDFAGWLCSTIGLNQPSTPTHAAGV
UniProt Q9Y383, sequence (Q9Y383 whole entry, looked up): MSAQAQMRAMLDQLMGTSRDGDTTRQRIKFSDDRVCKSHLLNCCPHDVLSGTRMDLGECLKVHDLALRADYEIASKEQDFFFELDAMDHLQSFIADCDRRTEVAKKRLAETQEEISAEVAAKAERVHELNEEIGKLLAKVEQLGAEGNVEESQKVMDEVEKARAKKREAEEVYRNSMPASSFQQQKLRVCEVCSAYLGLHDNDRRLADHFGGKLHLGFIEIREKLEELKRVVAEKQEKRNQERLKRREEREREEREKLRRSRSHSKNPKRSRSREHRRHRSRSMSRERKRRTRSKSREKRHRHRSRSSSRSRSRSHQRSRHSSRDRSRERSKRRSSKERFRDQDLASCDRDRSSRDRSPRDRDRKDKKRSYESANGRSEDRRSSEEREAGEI
UniProt Q4G0J3, sequence (Q4G0J3 whole entry, looked up): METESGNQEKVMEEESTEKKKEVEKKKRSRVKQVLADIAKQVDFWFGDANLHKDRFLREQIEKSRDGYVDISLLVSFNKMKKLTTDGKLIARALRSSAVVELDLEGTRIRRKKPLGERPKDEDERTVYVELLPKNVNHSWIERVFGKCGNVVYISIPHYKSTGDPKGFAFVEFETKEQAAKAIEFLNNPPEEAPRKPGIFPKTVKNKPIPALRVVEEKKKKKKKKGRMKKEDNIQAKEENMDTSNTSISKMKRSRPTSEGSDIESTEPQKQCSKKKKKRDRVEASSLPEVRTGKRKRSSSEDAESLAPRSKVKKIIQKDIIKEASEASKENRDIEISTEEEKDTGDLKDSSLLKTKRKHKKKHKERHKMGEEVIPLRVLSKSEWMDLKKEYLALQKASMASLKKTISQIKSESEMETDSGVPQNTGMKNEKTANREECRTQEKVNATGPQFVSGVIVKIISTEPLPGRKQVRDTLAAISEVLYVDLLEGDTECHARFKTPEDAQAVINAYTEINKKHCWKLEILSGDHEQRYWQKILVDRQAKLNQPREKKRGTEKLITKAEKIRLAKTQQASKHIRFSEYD
UniProt Q9NVH2, sequence (Q9NVH2 whole entry, looked up): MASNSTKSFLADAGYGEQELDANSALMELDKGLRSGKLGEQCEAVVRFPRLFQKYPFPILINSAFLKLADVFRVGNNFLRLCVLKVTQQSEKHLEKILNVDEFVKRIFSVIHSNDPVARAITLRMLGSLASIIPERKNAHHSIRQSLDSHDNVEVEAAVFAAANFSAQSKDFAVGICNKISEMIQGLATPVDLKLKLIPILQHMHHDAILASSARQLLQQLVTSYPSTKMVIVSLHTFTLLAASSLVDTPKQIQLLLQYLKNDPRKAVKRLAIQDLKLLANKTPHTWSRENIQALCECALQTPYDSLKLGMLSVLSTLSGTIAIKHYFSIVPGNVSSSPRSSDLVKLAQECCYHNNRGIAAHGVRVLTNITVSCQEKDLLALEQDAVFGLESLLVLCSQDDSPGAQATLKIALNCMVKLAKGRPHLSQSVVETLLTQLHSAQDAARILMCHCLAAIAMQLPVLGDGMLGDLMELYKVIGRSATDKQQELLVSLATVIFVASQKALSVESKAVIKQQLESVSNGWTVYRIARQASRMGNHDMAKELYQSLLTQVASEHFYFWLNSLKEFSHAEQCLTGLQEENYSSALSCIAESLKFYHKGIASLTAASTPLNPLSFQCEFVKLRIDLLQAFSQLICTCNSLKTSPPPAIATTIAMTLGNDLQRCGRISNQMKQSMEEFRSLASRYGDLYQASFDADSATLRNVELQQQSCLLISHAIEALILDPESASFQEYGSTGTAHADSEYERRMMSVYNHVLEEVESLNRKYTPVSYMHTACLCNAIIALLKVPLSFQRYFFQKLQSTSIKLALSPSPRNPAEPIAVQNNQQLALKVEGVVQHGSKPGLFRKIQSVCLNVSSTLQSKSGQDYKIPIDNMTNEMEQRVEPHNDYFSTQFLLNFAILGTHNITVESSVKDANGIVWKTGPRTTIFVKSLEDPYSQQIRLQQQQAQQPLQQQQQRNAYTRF

log2 fold change, inactive:
MAPK9 (UniProt P45984) 0.016
MGST3 (UniProt O14880) 0.016
INTS7 (UniProt Q9NVH2) -0.009
LARP1 (UniProt Q6PKG0) -0.172
KDM5D isoform 3 (UniProt Q9BY66) 0.022
MAP2K1 (UniProt Q02750) -0.003
MAP3K20 (UniProt Q9NYL2) -0.036
LUC7L3 (UniProt O95232) -0.037
LBR (UniProt Q14739) 0.21
L2HGDH (UniProt Q9H9P8) -0.007
KDM3B (UniProt Q7LBC6) 0.008
LUC7L2 (UniProt Q9Y383) -0.072
MFN2 (UniProt O95140) -0.019
IPO9 (UniProt Q96P70) 0.052
LSR (UniProt Q86X29) 0.073
MAP4 (UniProt P27816) 0.015
LARP7 isoform 3 (UniProt Q4G0J3) 0.045
MFF (UniProt Q9GZY8) 0.032
METTL18 (UniProt O95568) 0.078
ILF3 isoform 7 (UniProt Q12906) -0.186
LAMP2 (UniProt P13473) 0.039
LRPPRC (UniProt P42704) -0.197
MAPKAPK3 (UniProt Q16644) -0.054
